# Assay outcomes (PubChem)
# SARS PLpro yeast = qHTS of Yeast-based Assay for SARS-CoV PLP; Potency, µM (top dose mostly 32.9 µM), for the others: top-dose activity, positive = growth rescue, actives largely listed as activators; 330,000 compounds, 0.19% hits; S. cerevisiae expressing SARS-CoV PLpro, growth rescue; AID 485353, 2010; calls by dose curve; note: 0% is about no effect; nearly all actives have a fitted effect of over 55% in size
# AmpC detergent = qHTS Inhibitors of AmpC Beta-Lactamase (assay with detergent) | P00811 | AmpC hydrolysis of nitrocefin, absorbance 480 nm, 0.01% Triton | Potency, µM (top dose mostly 114 µM), inactives show top-dose activity change, negative = inhibition, most hits filed as inhibitors | 370,000 compounds, 0.041% hits;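 note: 0% = no-compound wells and -100% = no-enzyme wells; nearly all actives have a fitted effect of over 25% in size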
# Target sequence (P00811 whole entry, looked up): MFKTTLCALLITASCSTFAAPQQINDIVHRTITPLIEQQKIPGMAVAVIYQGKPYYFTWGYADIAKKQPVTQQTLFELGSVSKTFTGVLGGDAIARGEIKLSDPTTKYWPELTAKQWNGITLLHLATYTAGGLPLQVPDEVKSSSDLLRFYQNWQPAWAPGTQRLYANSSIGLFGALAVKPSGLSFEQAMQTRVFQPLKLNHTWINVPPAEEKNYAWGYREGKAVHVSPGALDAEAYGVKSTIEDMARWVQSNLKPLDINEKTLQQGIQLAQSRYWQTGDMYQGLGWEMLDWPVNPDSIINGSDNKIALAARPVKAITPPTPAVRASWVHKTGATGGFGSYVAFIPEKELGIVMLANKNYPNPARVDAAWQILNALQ
#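 20 mM phosphate pH 7.0 + 0.01% (detergent screen) or 0.0001% Triton X-100; 5.3 nM AmpC reagent; cpd preinc 15 min RT; nitrocefin (800 uM stock) to start; A480 q20 s × 4 min; Activity was normalised to no-enzyme and no-compound control wells.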
# Tb PYK inh = qHTS of Trypanosoma Brucei Inhibitors. pyruvate kinase (Trypanosoma brucei), Q57TT1. TbPYK enzyme, Kinase-Glo Plus ATP luminescence, 45 min. Potency, µM (doses to about 76.8 µM), without a hit: at the top dose activity, negative = inhibition, most hits filed as inhibitors. 410,000 compounds, 0.12% hits. AID 624173, 2012; note: % is set by controls: 0 for no effect and ±100 for the full control effect; nearly all actives have a fitted effect of over 50% in size
#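 Assay buffer: 50 mM TEA pH 7.2, 100 mM KCl, 10 mM MgCl2, 0.05% BSA, 0.01% Tween-20. Pyruvate kinase from T. brucei plus substrate met compound, then ADP (130 uM final). Luminescence was read post 45 min RT.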
# RE007 growth inh = qHTS Assay for Inhibitors of the HIV-1 protein Vpr; S. pombe RE007 Vpr strain, BacTiter-Glo ATP luminescence, 24 h; Potency, µM (doses to about 92.2 µM), inactives show at the top dose activity change, negative = less growth, usual class: inhibitors; 360,000 compounds, 0.21% hits; active = well fitted falling curve with a large enough effect; inconclusive = small, poorly fitted or top-dose-only effect; inactive = no such curve, though single readings can be large or run the other way; note: % is set by controls: 0 for no effect and ±100 for the full control effect; nearly all actives have a fitted effect of over 50% in size
#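 Fission yeast strain RE007, carrying one chromosomally integrated HIV-1 vpr copy, was seeded at OD 0.01 in PMG+AL medium with 23 nL pinned compound. After 24 h at 30 °C and 99% humidity, viability was read by BacTiter-Glo luminescence.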
# AmpC no deterg = qHTS Inhibitors of AmpC Beta-Lactamase (assay without detergent); 330,000 compounds, 0.52% hits; P00811; AmpC nitrocefin hydrolysis, absorbance 480 nm, 0.0001% Triton; AID 485341, 2010; Potency, µM (series often up to 57.1 µM), for the others: top-dose activity change, negative = inhibition, most hits filed as inhibitors;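 note: plate controls were no compound for no effect and no enzyme for full effect; nearly all actives have a fitted effect of over 20% in size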
#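 AmpC (5.3 nM in the dispensed reagent) in 20 mM phosphate pH 7.0 with 0.01% (detergent screen) or 0.0001% Triton X-100 was preincubated with compounds for 15 min at room temperature. Nitrocefin was then added from an 800 uM solution, and hydrolysis was followed at 480 nm.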
# Sm TGR inh = qHTS Assay for the Inhibitors of Schistosoma Mansoni Peroxiredoxins. Schistosoma mansoni thioredoxin glutathione reductase (TGR), Q962Y6. purified TGR, DTNB reduction, TNB absorbance 405 nm. Potency, µM (series often up to 114 µM), without a hit: top-dose activity change, negative = inhibition, hits mostly inhibitors. 360,000 compounds, 3% hits. AID 485364, 2010; note: % is set by controls: 0 for no effect and ±100 for the full control effect; nearly all actives have a fitted effect of over 60% in size
#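 First, TGR (20 nM dispensed) and NADPH were mixed with compound. Second, a 15 min room-temperature incubation followed. Third, further NADPH and then DTNB were added to start the reaction. Finally, TNB absorbance was monitored kinetically.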
# Active calls of the source: *; ? = inconclusive; · = not tested or not shown; [ ] = dose if it differs, or a comment. Only some compounds are listed: those with a hit (about 3.3% of all), similar ones and a draw of the others. Unless noted, calls come from the whole dose curve; as a rule, active = well fitted curve in the direction sought with a large enough effect; inconclusive = small, poorly fitted or top-dose-only effect, or another doubt; inactive = no such curve, though single readings can be large; an effect the other way counts as inactive or inconclusive. Potency is the fitted concentration of half-maximal effect.
SMILES,SARS PLpro yeast,AmpC detergent,Tb PYK inh,RE007 growth inh,AmpC no deterg,Sm TGR inh
O=C(COc1ccccc1)Nc1ccc(C(=O)OCc2cc(=O)n3nc(C4CC4)sc3n2)cc1,·,14%,6%,·,·,-4%
Cc1ccc(N(Cc2cccs2)C(=O)COc2ccccc2[N+](=O)[O-])cc1,·,2%,4%,·,·,-11%
COCc1nnc(NC(=O)CCS(=O)(=O)c2ccccc2)s1,7%,0%,-19%,13%,-13%,-2%
N#CC1=C2SCN(Cc3ccco3)CN2C(=O)CC1c1c(F)cccc1Cl (stereo not given),0%,-10%,?,-4%,-30%,45µM*
CCOC(=O)c1ccc(NC(=O)CCC(=O)N2CCSc3ccccc32)cc1,·,-2%,-7%,·,·,-5%
COc1ccc(S(=O)(=O)N=C2C=C(C)C(=O)C(C)=C2)cc1,-1%,-4%,-4%,-10%,-39%,32µM*
COC1(NC(=O)c2ccccc2)C(C)=CC(=O)C=C1C,3%,-5%,-26%,-3%,-2%,25µM*
Oc1cccc(/C=N/NC(=S)Nc2cccnc2)c1O,-12%,-4%,?,-6%,32µM*,-10%
O=C(O)c1ccc(NC(=S)NC(=O)c2cccnc2)cc1,29%,-11%,-21%,-8%,-12%,35µM*
O=C(Cn1cnnn1)N[C@@H]1C(=O)N2C(C(=O)O)=C(CSc3nncs3)CS[C@H]12,·,·,-14%,·,·,·
CCc1sc(C(C2C(=O)CC(C)(C)CC2=O)C2C(=O)CC(C)(C)CC2=O)cc1[N+](=O)[O-],0%,-3%,25µM*,0%,-30%,4µM*
CN(C)c1ccc(S(=O)(=O)NCC(=O)OCC(=O)Nc2cccc(Cl)c2)cc1[N+](=O)[O-],16%,-8%,-4%,7%,-7%,-3%
CS(=O)(=O)c1ccc2nc(NC(=O)Nc3cccc(Cl)c3)sc2c1,3%,?,-2%,5%,13µM*,-12%
CC(=O)C1=C(C)OC(N)=C(C#N)C1c1ccncc1 (stereo not given),3%,?,-3%,-1%,-9%,43%
O=P(C1=C(N2CCOCC2)/C(=C\c2ccccc2)CC1)(N1CCOCC1)N1CCOCC1,4%,-9%,0%,11%,147%,45µM*
Cc1ccc(Cn2c(C)c3cnn(CC(=O)NC4CCCC4)c(=O)c3c2C)cc1,-1%,-9%,0%,5%,-12%,?
COc1cc2cc(CCOC(=O)c3ccc(C(F)(F)F)cc3)oc(=O)c2cc1OC,-6%,5%,-6%,-5%,2%,?
Cc1ccc(C(=O)Nc2nnc(S(=O)(=O)N(C)Cc3ccco3)s2)cc1,·,14%,?,·,·,10%
O=C(N/N=C/c1cn(Cc2cccc(F)c2)c2ccccc12)c1cc(O)cc(O)c1,6%,?,1%,30%,13µM*,-29%
CCOc1cc(/C=C2/C(=O)ON=C2C)ccc1OCc1ccccc1,0%,-9%,?,-1%,-3%,50µM*
Cc1ccc(C)c(OCC(=O)N2CCN(Cc3ccc4c(c3)OCO4)CC2)c1,-1%,1%,-19%,-5%,-1%,56µM*
CCCS(=O)(=O)c1c(S(=O)(=O)CCC)c2c(N)cccn2c1C(=O)c1ccc(Br)cc1,-3%,2%,-6%,2%,?,?
CC(=O)Nc1c(C)nn(-c2ccccc2)c1N1CCC(C(=O)Nc2ccccc2C(F)(F)F)CC1,·,9%,0%,·,·,7%
Cc1ccccc1N1CCN(CCC(=O)Nc2ccc(F)cc2)CC1,-9%,-19%,11%,2%,257%,40µM*
O=C1Nc2ccccc2C1Cc1ccc(Br)cc1 (stereo not given),·,7%,1%,·,·,5%
SMILES,SARS PLpro yeast,AmpC detergent,Tb PYK inh,RE007 growth inh,AmpC no deterg,Sm TGR inh
CC1=C(C(=O)Nc2cccnc2)C(c2ccc(F)cc2)n2nc(SCc3ccccc3F)nc2N1 (stereo not given),·,-6%,-2%,·,·,-6%
Nc1c(C(=O)NCc2ccco2)c2nc3ccccc3nc2n1CCc1ccccc1F,0%,3%,-10%,0%,21%,25µM*
CC(C)c1ccc(N2C(=O)NC(=O)/C(=C\c3cnc(-c4ccccc4)nc3)C2=O)cc1,10%,5%,-8%,-7%,-30%,11µM*
C=CCN(C(=O)CSC1=NC(=O)CN1C(C)=O)c1nc(C)c(-c2ccccc2)s1,0%,-6%,7%,-16%,29%,4.5µM*
CC(=O)c1cccc(S(=O)(=O)N2CCCC(c3nc(-c4ccc(C)o4)no3)C2)c1 (stereo not given),2%,-19%,-27%,17%,24%,50µM*
Cc1ccc(OCC(=O)N2CCN(Cc3ccc4c(c3)OCO4)CC2)cc1,0%,?,-12%,4%,-8%[11.4 µM],-3%
O=C(NN1C(=O)C2C3C=CC(O3)C2C1=O)c1cccc(O)c1 (stereo not given),19%,6%,3%,3%,-22%,20µM*
CCN1C(=O)c2cccc3c(S(=O)(=O)NCc4ccco4)ccc1c23,2%,?,-9%,-12%,-28%,40µM*
Cc1nn(CCO)c2nc(-c3cccs3)cc(C(F)(F)F)c12,-26%,0%,7%,-13%,70%,25µM*
COC(=O)c1ccc(NC(=S)NC(=O)c2cccnc2)cc1,-1%,-6%,-5%,-1%,-12%,?
CCOC(=O)c1cc([N+](=O)[O-])c([N+](=O)[O-])cc1NC(C)=O,-135%,-3%,13%,0%,-24%,0.5µM*
COc1ccccc1CNC(=O)CSc1cc(C)[nH]c(=O)n1,·,0%,2%,·,·,8%
CC(C)CCNC(=O)c1ccc2c(c1)N(Cc1ccccc1)C(=O)CS2=O (stereo not given),-2%,?,-2%,18%,?,12%
Cc1cccc(N2C(=O)NC(=O)/C(=C\c3cnc(-c4ccccc4)nc3)C2=O)c1,-12%,?,8%,1%,-31%,5µM*
COc1ccc(CCn2c(N)c(C(=O)NCc3ccco3)c3nc4ccccc4nc32)cc1,-41%,?,-15%,15%,-25%,0%
C#CCOCCOCCOCCNc1nc(N2CCN(C(=O)CCCCCCCCCCNC(=O)[C@H](CCCCN)n3cc(C[C@@H](C)CC)nn3)CC2)nc(N2CCN(C(=O)CCCCCCCCCCNC(=O)[C@H](CCCN=C(N)N)n3cc(C[C@@H](C)CC)nn3)CC2)n1,1%,?,2%,4%,271%,?
CCCC(=O)O[C@]1(C(=O)COC(=O)CC)[C@@H](C)C[C@H]2[C@@H]3CCC4=CC(=O)C=C[C@@]4(C)[C@@]3(F)[C@H](O)C[C@@]21C,·,·,6%,·,·,·
CN(C)/C=C1\C(=O)ON=C1c1ccccc1,-2%,2%,-1%,26%,-15%,69%
CCN(CC)C(=O)CS(=O)(=O)CC(=O)Nc1cc(OCCOC)c(Cl)cc1Cl,0%,5%,8%,-1%,35%,35µM*
Cc1ccc(N/N=C/c2ccncc2)cc1,2%,5%,3%,7%,-14%,50µM*
